Data from the supplement of paper PMC11732987, “Enantioselective OTUD7B fragment discovery through chemoproteomics screening and high-throughput optimisation” (Communications Chemistry, 2025).

Assays:
Test in all cases: log2 ratio of Biotin-Ahx-Ub-VS probe labelling (fragment/DMSO); higher = less target engagement (more negative = stronger competition), active = hit call of the paper (q ≤ 0.05, log2 ratio ≤ -1)
Conditions in all cases: compound concentration: 200 uM; treatment time: 3 h
USP42 = biological target: T1, USP42 (UniProt Q9H9J4)
T1 sequence (whole entry): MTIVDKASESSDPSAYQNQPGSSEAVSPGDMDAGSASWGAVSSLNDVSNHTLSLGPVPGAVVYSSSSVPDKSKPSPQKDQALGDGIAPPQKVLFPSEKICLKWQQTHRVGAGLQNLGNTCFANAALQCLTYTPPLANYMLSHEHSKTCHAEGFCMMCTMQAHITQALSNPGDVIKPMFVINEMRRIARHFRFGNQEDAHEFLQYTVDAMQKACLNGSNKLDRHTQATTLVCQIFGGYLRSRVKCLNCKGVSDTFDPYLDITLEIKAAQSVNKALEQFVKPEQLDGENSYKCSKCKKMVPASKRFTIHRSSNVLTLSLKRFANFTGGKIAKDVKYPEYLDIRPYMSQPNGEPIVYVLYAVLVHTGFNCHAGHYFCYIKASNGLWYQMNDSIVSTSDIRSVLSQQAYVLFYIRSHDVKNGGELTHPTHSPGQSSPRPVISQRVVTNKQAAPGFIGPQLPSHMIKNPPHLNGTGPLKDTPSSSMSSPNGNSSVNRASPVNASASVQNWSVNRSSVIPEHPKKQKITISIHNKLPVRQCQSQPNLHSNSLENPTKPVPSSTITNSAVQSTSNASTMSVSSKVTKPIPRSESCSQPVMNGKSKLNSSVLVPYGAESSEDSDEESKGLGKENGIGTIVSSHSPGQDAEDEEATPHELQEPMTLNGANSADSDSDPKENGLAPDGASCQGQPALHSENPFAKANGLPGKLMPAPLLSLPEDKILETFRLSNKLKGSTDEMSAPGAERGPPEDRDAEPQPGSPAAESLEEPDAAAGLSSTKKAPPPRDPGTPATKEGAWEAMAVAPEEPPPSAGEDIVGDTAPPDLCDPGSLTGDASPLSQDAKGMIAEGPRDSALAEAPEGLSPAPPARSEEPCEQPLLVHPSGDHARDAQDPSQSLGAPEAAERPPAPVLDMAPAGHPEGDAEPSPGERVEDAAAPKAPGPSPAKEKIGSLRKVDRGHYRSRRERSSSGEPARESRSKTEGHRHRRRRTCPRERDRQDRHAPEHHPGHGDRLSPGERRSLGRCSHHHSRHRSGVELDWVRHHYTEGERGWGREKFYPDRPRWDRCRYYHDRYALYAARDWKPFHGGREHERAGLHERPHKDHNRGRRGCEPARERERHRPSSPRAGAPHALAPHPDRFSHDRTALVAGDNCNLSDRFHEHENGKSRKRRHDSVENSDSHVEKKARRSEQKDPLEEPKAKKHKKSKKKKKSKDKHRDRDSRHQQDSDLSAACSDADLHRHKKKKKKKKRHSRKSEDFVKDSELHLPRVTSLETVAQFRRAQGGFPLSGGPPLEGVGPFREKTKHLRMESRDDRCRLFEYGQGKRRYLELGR
Procedure, shortened: (§1)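 Each value is an average log2 ratio of fragment to vehicle, tested by unpaired t-test. The underlying Spectronaut label-free quantities were global-median-normalised, and only proteins with ≥2 unique peptides were included. Triplicate HEK293T lysate samples (495 µg) were exposed to fragment at 200 µM or vehicle for 3 h, then to Biotin-Ahx-Ub-VS at 0.5 µM final for 1 h, before NeutrAvidin enrichment of labelled DUBs, LysC and trypsin digestion, and diaPASEF LC-MS/MS.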

USP46 = USP46 (UniProt P62068)
USP46, sequence (P62068 whole entry): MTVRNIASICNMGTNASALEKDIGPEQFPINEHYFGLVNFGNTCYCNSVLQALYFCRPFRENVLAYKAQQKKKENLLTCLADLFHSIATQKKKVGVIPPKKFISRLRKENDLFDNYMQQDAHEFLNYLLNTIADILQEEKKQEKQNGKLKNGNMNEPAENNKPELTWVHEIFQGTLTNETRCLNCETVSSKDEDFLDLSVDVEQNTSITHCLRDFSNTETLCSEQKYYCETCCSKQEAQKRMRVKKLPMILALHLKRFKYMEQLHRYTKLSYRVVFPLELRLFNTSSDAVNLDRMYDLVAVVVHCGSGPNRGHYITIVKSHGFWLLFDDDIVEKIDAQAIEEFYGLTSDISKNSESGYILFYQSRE
Procedure, shortened: as §1

USP47 = biological target: T2, USP47 (UniProt Q96K76)
T2 sequence (whole entry): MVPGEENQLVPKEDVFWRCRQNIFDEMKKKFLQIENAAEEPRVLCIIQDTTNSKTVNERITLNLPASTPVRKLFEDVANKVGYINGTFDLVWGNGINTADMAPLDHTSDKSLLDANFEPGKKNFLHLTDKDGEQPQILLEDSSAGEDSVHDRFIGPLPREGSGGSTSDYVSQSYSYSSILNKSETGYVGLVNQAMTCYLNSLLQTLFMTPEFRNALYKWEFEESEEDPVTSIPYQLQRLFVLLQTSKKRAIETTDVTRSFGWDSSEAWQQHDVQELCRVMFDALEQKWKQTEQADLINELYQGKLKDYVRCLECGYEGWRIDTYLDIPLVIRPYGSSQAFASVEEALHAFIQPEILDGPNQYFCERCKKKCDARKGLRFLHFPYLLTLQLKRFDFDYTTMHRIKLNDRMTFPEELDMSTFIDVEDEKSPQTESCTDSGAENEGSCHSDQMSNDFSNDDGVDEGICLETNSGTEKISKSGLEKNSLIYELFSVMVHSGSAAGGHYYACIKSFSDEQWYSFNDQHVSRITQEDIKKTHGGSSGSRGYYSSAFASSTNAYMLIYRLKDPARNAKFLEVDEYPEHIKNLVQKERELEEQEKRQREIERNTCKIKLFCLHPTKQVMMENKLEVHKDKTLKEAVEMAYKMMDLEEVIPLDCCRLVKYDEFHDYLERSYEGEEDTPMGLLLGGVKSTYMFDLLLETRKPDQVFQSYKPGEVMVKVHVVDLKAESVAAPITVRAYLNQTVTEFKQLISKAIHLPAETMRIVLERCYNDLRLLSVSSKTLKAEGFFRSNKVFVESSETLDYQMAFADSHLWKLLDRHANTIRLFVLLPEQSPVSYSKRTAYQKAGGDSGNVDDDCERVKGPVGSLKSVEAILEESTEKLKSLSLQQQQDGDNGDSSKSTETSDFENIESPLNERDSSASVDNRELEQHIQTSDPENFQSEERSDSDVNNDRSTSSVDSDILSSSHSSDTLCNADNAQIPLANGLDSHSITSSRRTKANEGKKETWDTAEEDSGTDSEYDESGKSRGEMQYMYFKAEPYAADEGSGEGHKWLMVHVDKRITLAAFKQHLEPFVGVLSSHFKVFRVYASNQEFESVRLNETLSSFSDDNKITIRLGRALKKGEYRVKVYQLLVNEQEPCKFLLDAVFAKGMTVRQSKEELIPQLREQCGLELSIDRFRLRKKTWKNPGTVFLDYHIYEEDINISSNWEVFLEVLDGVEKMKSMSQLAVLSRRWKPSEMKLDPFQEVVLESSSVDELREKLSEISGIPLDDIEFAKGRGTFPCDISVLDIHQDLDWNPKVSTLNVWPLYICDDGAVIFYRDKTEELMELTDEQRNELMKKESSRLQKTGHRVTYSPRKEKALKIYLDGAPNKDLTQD
Procedure, shortened: as §1

USP48 = biological target: T3, USP48 (UniProt Q86UV5)
T3 sequence (whole entry): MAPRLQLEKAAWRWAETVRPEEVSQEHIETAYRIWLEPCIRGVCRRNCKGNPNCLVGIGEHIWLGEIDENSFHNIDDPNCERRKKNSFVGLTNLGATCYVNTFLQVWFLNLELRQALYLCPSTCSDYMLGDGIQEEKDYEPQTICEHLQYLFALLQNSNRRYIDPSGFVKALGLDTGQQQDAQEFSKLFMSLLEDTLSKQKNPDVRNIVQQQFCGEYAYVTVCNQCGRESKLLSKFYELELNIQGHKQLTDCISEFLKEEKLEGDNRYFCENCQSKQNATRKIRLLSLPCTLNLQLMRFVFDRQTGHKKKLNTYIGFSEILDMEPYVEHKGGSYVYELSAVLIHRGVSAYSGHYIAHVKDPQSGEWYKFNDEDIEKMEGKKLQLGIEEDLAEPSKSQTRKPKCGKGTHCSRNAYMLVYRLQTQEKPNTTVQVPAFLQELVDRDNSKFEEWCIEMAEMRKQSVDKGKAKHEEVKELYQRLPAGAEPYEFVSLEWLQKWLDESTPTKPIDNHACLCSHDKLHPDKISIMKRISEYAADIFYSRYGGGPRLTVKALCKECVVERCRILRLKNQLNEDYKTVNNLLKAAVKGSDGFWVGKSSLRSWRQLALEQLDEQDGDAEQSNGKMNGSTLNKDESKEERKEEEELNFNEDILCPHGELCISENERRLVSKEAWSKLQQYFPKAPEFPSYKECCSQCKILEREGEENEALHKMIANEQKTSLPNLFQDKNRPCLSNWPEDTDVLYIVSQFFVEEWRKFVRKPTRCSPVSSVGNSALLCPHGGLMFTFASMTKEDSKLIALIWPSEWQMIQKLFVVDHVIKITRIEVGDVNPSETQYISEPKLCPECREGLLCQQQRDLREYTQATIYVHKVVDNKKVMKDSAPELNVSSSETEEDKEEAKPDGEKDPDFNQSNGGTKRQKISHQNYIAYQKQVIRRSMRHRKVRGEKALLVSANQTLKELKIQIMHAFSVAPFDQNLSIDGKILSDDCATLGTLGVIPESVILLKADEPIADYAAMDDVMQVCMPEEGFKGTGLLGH
Procedure, shortened: as §1

USP5 = biological target: T4, USP5 (UniProt P45974)
T4 sequence (whole entry): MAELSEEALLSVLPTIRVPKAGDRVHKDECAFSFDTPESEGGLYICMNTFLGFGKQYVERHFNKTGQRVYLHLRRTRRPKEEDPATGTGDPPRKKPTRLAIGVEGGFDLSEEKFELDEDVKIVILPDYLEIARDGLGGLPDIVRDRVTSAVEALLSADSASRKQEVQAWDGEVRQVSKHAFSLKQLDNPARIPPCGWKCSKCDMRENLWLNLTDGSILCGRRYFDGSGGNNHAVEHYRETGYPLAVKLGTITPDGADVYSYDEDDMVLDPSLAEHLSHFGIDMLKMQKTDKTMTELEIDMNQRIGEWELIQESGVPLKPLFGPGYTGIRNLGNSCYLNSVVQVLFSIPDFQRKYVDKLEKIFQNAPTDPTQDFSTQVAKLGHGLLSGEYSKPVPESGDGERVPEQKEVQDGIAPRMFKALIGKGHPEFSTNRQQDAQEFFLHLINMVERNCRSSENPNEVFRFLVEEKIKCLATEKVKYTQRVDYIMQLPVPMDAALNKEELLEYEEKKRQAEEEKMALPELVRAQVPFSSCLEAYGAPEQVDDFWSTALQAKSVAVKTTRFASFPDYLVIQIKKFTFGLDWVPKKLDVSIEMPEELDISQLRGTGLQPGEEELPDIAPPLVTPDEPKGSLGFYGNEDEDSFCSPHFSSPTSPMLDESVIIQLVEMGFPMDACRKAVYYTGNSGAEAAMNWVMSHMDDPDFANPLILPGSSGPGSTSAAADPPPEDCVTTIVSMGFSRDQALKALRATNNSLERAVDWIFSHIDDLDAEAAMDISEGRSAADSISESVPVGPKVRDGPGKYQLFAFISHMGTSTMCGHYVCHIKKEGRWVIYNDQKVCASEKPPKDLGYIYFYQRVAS
Procedure, shortened: as §1

USP54 = USP54 (UniProt Q70EL1)
USP54, sequence (Q70EL1 whole entry): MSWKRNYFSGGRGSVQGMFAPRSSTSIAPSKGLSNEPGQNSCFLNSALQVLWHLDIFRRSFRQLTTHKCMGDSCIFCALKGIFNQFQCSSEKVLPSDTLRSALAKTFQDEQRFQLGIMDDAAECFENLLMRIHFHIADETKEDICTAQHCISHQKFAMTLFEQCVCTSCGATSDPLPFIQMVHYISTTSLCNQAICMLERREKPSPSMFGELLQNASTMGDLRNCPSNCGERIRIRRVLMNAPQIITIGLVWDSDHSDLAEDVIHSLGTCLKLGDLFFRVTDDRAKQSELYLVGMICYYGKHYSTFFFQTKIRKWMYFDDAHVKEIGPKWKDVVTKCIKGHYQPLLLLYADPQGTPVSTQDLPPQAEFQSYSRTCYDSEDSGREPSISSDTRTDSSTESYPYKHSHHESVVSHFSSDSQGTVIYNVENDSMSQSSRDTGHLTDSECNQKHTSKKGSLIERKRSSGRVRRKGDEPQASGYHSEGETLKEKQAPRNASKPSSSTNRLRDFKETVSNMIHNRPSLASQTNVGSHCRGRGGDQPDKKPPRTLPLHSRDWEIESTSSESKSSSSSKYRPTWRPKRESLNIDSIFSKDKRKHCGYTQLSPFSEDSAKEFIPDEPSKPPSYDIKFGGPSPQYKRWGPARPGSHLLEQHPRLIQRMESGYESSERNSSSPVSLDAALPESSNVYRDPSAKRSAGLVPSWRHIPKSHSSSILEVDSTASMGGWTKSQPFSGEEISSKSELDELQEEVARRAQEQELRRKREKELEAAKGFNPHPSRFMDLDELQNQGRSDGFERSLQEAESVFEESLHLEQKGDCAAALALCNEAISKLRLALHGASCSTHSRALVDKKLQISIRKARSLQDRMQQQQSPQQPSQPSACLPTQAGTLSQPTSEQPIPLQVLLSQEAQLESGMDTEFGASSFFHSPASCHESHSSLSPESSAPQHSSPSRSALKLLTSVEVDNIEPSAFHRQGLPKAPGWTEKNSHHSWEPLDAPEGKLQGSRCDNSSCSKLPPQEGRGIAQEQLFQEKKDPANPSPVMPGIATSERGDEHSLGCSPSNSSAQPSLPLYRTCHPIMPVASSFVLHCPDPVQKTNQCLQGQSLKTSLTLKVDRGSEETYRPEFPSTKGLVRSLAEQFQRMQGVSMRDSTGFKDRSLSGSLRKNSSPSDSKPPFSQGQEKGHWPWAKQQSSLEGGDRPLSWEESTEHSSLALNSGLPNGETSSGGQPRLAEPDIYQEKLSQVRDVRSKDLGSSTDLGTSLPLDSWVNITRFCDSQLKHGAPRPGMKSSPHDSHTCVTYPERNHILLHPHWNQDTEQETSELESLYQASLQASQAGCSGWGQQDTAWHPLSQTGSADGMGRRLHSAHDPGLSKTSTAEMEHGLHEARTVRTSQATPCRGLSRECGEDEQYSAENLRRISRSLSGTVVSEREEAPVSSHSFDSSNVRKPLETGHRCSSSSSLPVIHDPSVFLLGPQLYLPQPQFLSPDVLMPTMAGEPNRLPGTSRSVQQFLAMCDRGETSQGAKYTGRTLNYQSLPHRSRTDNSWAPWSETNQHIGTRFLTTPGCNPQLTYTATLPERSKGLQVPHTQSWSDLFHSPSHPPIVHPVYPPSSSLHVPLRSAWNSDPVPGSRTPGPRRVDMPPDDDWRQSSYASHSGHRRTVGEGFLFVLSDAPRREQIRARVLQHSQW
Procedure, shortened: as §1

USP7 = USP7 (UniProt Q93009)
Procedure, shortened: as §1

USP8 = biological target: T5, USP8 (UniProt P40818)
T5 sequence (whole entry): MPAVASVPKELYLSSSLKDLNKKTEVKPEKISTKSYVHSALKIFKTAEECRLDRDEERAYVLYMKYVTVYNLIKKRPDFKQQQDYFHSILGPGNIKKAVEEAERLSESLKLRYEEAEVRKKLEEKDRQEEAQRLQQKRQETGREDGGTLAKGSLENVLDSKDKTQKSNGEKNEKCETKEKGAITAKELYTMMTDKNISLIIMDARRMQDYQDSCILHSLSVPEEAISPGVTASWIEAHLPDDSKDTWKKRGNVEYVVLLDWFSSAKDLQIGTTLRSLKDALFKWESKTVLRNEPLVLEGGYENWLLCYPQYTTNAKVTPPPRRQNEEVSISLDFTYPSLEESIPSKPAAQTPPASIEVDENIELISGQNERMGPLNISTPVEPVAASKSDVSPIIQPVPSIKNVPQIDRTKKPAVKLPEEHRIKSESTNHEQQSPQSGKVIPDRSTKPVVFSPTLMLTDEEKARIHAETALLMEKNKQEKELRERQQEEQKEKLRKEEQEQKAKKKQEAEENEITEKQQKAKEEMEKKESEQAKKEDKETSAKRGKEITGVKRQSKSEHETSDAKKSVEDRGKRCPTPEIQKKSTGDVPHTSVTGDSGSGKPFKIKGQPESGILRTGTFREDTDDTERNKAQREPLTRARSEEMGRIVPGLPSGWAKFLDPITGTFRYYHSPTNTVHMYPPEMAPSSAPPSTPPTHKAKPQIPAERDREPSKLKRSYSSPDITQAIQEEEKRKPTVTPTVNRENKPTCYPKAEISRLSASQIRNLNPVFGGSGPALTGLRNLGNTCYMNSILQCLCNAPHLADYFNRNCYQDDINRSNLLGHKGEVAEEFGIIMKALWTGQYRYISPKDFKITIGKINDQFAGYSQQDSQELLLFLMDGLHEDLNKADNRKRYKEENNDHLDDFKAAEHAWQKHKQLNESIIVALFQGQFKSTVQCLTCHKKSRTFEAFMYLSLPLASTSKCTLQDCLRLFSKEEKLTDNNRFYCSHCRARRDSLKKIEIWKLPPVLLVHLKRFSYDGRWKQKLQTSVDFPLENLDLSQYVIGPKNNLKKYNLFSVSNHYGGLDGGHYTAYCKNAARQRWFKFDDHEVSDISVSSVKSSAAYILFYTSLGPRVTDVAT
Procedure, shortened: as §1

USP9X = USP9X (UniProt Q93008)
USP9X, sequence (Q93008 whole entry): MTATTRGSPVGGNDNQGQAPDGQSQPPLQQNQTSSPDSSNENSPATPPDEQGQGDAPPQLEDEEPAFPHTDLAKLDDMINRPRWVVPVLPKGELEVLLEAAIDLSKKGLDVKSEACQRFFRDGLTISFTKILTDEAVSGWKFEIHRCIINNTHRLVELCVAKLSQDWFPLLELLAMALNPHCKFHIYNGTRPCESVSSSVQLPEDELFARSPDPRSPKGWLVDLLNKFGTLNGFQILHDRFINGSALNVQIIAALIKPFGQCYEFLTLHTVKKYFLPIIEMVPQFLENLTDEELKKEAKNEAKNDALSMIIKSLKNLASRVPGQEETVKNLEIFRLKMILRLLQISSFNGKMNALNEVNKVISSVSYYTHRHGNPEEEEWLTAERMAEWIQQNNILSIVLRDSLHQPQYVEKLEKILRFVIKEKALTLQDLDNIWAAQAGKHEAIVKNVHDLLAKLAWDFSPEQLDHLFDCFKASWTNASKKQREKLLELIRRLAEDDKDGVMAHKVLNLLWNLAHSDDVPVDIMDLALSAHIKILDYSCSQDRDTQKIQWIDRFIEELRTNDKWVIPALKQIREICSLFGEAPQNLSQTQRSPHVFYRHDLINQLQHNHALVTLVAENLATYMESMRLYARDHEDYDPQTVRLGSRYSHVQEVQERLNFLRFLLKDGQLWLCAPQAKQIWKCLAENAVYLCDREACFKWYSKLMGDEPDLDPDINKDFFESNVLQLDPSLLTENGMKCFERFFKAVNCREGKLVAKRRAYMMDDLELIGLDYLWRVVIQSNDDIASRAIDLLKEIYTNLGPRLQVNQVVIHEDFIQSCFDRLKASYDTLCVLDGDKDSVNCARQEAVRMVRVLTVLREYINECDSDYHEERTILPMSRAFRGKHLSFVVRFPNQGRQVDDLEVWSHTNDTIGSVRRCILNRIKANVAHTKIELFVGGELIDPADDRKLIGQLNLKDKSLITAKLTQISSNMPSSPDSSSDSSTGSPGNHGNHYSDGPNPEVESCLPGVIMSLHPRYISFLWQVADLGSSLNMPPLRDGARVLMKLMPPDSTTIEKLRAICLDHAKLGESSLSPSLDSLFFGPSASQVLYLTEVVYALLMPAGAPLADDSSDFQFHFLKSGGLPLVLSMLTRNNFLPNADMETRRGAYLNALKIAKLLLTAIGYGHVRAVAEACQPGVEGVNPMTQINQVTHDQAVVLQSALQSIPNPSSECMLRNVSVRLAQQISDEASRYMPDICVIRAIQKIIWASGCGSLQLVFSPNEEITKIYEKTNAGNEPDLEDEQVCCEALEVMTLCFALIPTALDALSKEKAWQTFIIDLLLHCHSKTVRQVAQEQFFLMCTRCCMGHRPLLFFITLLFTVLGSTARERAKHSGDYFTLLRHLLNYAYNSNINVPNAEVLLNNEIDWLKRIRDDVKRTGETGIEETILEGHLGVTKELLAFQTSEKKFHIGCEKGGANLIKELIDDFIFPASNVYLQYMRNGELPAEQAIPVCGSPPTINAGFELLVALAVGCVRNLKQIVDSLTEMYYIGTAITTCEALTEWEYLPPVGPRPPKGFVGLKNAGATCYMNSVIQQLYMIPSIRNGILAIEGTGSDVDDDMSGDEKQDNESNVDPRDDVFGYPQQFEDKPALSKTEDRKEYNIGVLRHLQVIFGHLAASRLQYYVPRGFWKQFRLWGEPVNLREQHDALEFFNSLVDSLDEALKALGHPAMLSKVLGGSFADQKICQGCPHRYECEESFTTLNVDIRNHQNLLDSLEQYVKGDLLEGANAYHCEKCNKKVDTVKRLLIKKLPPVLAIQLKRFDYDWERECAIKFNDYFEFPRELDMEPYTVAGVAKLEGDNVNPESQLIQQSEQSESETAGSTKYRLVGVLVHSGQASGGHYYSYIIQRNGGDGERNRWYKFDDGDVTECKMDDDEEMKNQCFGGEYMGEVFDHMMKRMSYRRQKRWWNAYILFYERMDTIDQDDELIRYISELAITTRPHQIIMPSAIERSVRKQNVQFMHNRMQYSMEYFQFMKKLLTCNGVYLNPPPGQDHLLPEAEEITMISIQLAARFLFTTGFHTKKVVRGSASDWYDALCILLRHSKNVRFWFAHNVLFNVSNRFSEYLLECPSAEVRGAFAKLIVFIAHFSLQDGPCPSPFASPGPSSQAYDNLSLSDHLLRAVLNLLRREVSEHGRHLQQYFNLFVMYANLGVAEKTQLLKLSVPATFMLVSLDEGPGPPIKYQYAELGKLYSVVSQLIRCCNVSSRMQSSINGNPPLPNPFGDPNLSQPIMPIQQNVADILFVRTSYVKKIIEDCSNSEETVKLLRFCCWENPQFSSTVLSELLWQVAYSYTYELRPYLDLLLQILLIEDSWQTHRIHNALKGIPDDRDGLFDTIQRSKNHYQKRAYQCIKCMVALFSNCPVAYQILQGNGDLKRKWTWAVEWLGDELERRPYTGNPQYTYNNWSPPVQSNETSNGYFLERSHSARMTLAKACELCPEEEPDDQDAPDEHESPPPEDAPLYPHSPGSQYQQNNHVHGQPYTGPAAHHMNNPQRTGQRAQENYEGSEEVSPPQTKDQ
Procedure, shortened: as §1

UniProt O00487 = biological target: UniProt O00487
UniProt O00487, sequence (O00487 whole entry): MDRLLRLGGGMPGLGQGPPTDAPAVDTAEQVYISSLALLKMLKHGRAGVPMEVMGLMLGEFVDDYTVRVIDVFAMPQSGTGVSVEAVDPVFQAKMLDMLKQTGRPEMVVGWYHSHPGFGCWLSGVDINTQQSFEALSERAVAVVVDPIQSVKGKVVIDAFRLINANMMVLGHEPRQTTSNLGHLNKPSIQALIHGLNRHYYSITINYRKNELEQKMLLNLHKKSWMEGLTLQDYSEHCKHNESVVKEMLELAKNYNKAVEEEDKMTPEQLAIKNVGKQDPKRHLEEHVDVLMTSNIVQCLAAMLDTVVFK
Procedure, shortened: as §1

Measured: log2 ratio of Biotin-Ahx-Ub-VS probe labelling

O=C(CCl)N(C1=CCCCC1)C1CC1
inactive: USP42 0.331 | USP46 -0.1 | USP47 -0.571 | USP48 -0.64 | USP5 0.124 | USP54 0.551 | USP7 -0.612 | USP8 -0.00831 | USP9X -0.0905 | UniProt O00487 -0.232
